Several values for one entry are separate records, joined by “and”; a condition that tells them apart may be missing. Identical values can stand only once. Hit rate of the full screen: of about 5,500 compounds, about 2,000 (36%) were called active. Not shown: some 18% with an inconclusive outcome. No stated cut-off is given here; in the data, active means normalized growth mostly below about 0.91 (no sharp cut-off); inconclusive means no clear call, values can overlap the other calls; inactive means mostly above about 0.92. This is one part of the list.
Assay: chemical genetic growth profiling, strain panel (AID 1159580);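 further: tested at 20 µM; growth read once vehicle control cultures reached saturation at 30 °C; 1 = growth at the plate median or of vehicle wells; lower values mean less growth of the strain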
Conditions: S. cerevisiae deletion strains, growth OD

Measured: normalized growth

Cn1c(=O)[nH]c2ncn(C)c2c1=O
inactive: locus YAL013W, strain DEP1, active compounds read low 1.01 | locus YAL021C, strain ccr4, active compounds read low 1.06 | locus YAL026C, strain drs2, active compounds read low 0.985 | locus YAL030W, strain snc1, active compounds read low 0.981 | locus YAL040C, strain CLN3, active compounds read low 0.958 | locus YBL061C, strain skt5, active compounds read low 0.99 | locus YBR009C, strain hhf1, active compounds read low 0.995 | locus YBR021W, strain FUR4, active compounds read low 1.04 | locus YBR023C, strain chs3, active compounds read low 1 | locus YBR171W, strain sec66, active compounds read low 0.95 | locus YBR229C, strain ROT2, active compounds read low 1.01 | locus YBR231C, strain swc5, active compounds read low 0.962 | locus YBR279W, strain paf1, active compounds read low 0.993 | locus YCL011C, strain gbp2, active compounds read low 0.966 | locus YCL016C, strain dcc1, active compounds read low 1.03 | locus YCL029C, strain bik1, active compounds read low 0.996 | locus YCL061C, strain MRC1 (second series), active compounds read low 1.01 | locus YCL061C, strain MRC1, active compounds read low 0.995 | locus YCL069W, strain vba3, active compounds read low 0.968 | locus YCR088W, strain abp1, active compounds read low 0.966 | locus YDL005C, strain med2, active compounds read low 0.962 | locus YDL035C, strain GPR1, active compounds read low 1.02 | locus YDL040C, strain nat1, active compounds read low 0.962 | locus YDL074C, strain BRE1, active compounds read low 1.05 | locus YDL101C, strain DUN1, active compounds read low 1.01 | locus YDL134C, strain PPH21, active compounds read low 1.02 | locus YDL185W, strain tfp1, active compounds read low 0.996 | locus YDL192W, strain arf1, active compounds read low 0.993 | locus YDR001C, strain nth1, active compounds read low 0.968 | locus YDR069C, strain doa4, active compounds read low 0.949 | locus YDR101C, strain arx1, active compounds read low 1 | locus YDR137W, strain rgp1, active compounds read low 0.988 | locus YDR150W, strain NUM1, active compounds read low 1.02 and 0.997 | locus YDR159W, strain sac3, active compounds read low 0.939 | locus YDR162C, strain NBP2, active compounds read low 1 | locus YDR195W, strain ref2 0.95 | locus YDR297W, strain sur2, active compounds read low 0.959 | locus YDR318W, strain mcm21, active compounds read low 0.992 | locus YDR334W, strain swr1, active compounds read low 0.975 | locus YDR335W, strain msn5, active compounds read low 0.978 | locus YDR363W, strain ESC2, active compounds read low 1.01 | locus YDR388W, active compounds read low 0.989 | locus YDR392W, strain spt3, active compounds read low 0.937 | locus YDR502C, strain sam2, active compounds read low 0.993 | locus YEL003W, strain gim4, active compounds read low 0.972 | locus YEL037C, strain rad23, active compounds read low 0.968 | locus YEL061C, strain CIN8 (second series), active compounds read low 0.959 | locus YEL061C, strain CIN8, active compounds read low 1.01 | locus YER002W, strain NOP16, active compounds read low 1.01 | locus YER015W, strain faa2, active compounds read low 0.98 | locus YER016W, strain bim1, active compounds read low 0.967 | locus YER110C, active compounds read low 0.996 | locus YER111C, strain swi4, active compounds read low 0.98 | locus YER155C, strain BEM2 (second series), active compounds read low 0.959 | locus YER155C, strain BEM2, active compounds read low 1.02 | locus YER167W, strain BCK2, active compounds read low 1.01 | locus YFR010W, strain ubp6, active compounds read low 0.962 | locus YGL078C, strain dbp3, active compounds read low 0.989 | locus YGL086W, strain mad1, active compounds read low 1 | locus YGL167C, strain pmr1, active compounds read low 0.982 | locus YGL173C, strain kem1, active compounds read low 0.97 | locus YGL227W, strain vid30, active compounds read low 0.967 | locus YGL240W, strain doc1, active compounds read low 0.958 | locus YGL248W, strain PDE1, active compounds read low 1.01 | locus YGL253W, strain hxk2, active compounds read low 0.958 | locus YGR078C, strain PAC10, active compounds read low 1.02 and 0.978 | locus YGR135W, strain pre9, active compounds read low 0.992 | locus YGR229C, strain SMI1, active compounds read low 1.02 | locus YGR252W, strain gcn5, active compounds read low 0.981 | locus YHR013C, strain ard1, active compounds read low 0.986 | locus YHR027C, strain rpn1, active compounds read low 0.98 | locus YHR030C, strain SLT2, active compounds read low 1 | locus YHR079C, strain IRE1 (second series), active compounds read low 0.987 | locus YHR094C, strain hxt1, active compounds read low 0.992 | locus YHR129C, strain ARP1, active compounds read low 1.02 | locus YHR142W, strain chs7, active compounds read low 0.987 | locus YHR200W, strain rpn10, active compounds read low 0.993 | locus YIL066C, strain RNR3, active compounds read low 1.01 | locus YIL073C, strain SPO22, active compounds read low 1 | locus YIL125W, strain kgd1, active compounds read low 0.994 | locus YIR030C, strain dcg1, active compounds read low 1 | locus YJL092W, strain hpr5, active compounds read low 0.971 | locus YJL095W, strain BCK1 (second series), active compounds read low 0.973 | locus YJL095W, strain BCK1, active compounds read low 1.02 | locus YJL115W, strain asf1, active compounds read low 0.969 | locus YJL129C, strain trk1, active compounds read low 0.967 | locus YJL134W, strain LCB3, active compounds read low 1 | locus YJL154C, strain vps35, active compounds read low 0.969 | locus YJL164C, strain tpk1, active compounds read low 1 | locus YJL166W, strain qcr8, active compounds read low 0.972 | locus YJL168C, strain set2, active compounds read low 0.99 | locus YJL187C, strain SWE1 (second series), active compounds read low 1.01 | locus YJL187C, strain SWE1, active compounds read low 0.986

From PubChem BioAssay AID1159580 (chemical genetic matrix, 2015)
